The panel holds about 83,000 compounds, 20% with a hit somewhere; the sample as a whole holds those more often.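 Plates (96-well) were seeded with cells, treated with compound at one concentration, and incubated for 48 hours before percent growth was determined.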 Unmarked numbers belong to inactive results. Calls of active or inactive are those of the source. The calls were made as follows: active = growth percent below 10; inactive = the rest.
test system: SNB-75 CNS; assay: NCI-60 one-dose screen, 48 h (100 = growth as untreated, 0 = no growth, -100 = all killed); conditions: 10 µM unless noted

Row | SMILES | growth
1 | C=C1C(=O)O[C@H]2[C@H]1CC/C(COC(=O)NCCc1cccc(OC)c1)=C\CC[C@@]1(C)O[C@@H]21 | 76.1%
2 | COc1ccccc1OCC(=O)Nc1sc2c(c1C(N)=O)CCC2 | 86.8%
3 | CCc1c(C(=O)Nc2ccc3ccccc3c2)[nH]c(C)c1C(C)=O | 84.4%
4 | CCC(=O)Oc1ccc2c(c1)CC[C@@H]1[C@@H]2CC[C@]2(C)C[C@H](OC(=O)CC)C[C@@H]12 | 46%
5 | COC(=O)CCCCN=Cc1c(O)c(O)c(C(C)C)c2cc(C)c(-c3c(C)cc4c(C(C)C)c(O)c(O)c(C=NCCCCC(=O)OC)c4c3O)c(O)c12 | 42.6%
6 | COc1ccc2c(c1)C(C)Cc1c(N(C)C)ncnc1N2C (stereo not drawn) | 14.3%
7 | Cc1ccc(S(=O)(=O)OCC(=O)Nc2ccc(C(=O)O)c(O)c2)cc1 | 98.8%
8 | O=C(O)c1ccc(-n2cc(CNc3ccc(C(F)(F)F)cc3)c(-c3ccccc3)n2)cc1 | 92.1%
9 | Cc1cc(C(=O)CSc2nc3ccccc3c(=O)[nH]2)c(C)n1C | 118%
10 | CC/C=C\C[C@H](O)C/C=C1/C(=O)C(Cl)=C[C@@H]1C/C=C\CCCC(=O)OC | 50%
11 | CCSc1nnc(Nc2ccc(C(C)C)cc2)s1 | 102%
12 | Cc1ccc2nc(-c3c(N)n[nH]c3CCCO)[nH]c(=O)c2c1 | 91%
13 | COc1cc(C(=O)N2CCN(C(=O)c3ccco3)CC2)c(N)cc1OCc1ccccc1 | 96.8%
14 | O=C(Nc1cccc(Cl)c1)c1cc([N+](=O)[O-])ccc1O | 67.8%
15 | O=C(CNC(=O)c1cccc2ccccc12)Nc1ccccc1Oc1ccccc1 | 38.9%
16 | Nc1cccc2c1CN(C1CCC(=O)NC1=O)C2=O (stereo not drawn) | 88.4%
17 | Nc1ccc(S(=O)(=O)c2ccc(Cl)cc2)cc1 | 79.7%
18 | CNC(=O)c1cc(Oc2ccc3c(c2)sc2nc(-c4ccc(Cl)cc4)cn23)ccn1 | 47.9%
19 | Cc1cc(C)c2c(=O)[nH]c(SCC(=O)Nc3cccc(S(=O)(=O)N(C)C)c3)nc2n1 | 90.7%
20 | CSc1ccccc1C#C/C=C\C#Cc1ccccc1N1CCCC1=O | 47%

Row | SMILES | growth
21 | O=S(=O)(NCCCNc1cc(-c2cn(-c3ccccc3)nc2-c2cccc(O)c2)ccn1)c1ccc(Cl)cc1 | 20.3%
22 | CC(=O)Oc1cccc(OC(C)=O)c1OC(C)=O | 88.4%
23 | C=C1C(=O)O[C@H]2[C@H]1CC/C(COC(=O)NCCc1ccc(Br)cc1)=C\CC[C@@]1(C)O[C@@H]21 | 56.8%
24 | O=S=Nc1ccc([N+](=O)[O-])cc1 | 88.7%
25 | COc1ccc(N=C2NN=C(c3ccc(F)cc3)CS2)cc1OC | 123%
26 | NC(C(=O)O)C(O)c1ccc(OCc2ccccc2)c(OCc2ccccc2)c1 (stereo not drawn) | 77.6%
27 | CC/C=C\C[C@H]1C/C=C2/C(=O)C(Cl)=C[C@@H]2C/C=C\CCCC(=O)O1 | -19.9% (active)
28 | Cc1sc2nc(CSc3nnc(-c4ccco4)o3)[nH]c(=O)c2c1C | 108%
29 | O=S(=O)(NCCCNc1cc(-c2cn(-c3ccccc3)nc2-c2cccc(O)c2)ccn1)c1cccc2ccccc12 | 28.1%
30 | CN(C)c1nc(N)c(N=O)c(N)n1 | 98.5%
31 | O=C1NC(Cc2c[nH]c3ccccc23)C(=O)N1Cc1ccc(Cl)cc1 (stereo not drawn) | 90.1%
32 | COC(=O)c1ccc(C)cc1 | 89.2%
33 | COC(=O)CCCCCN=Cc1c(O)c(O)c(C(C)C)c2cc(C)c(-c3c(C)cc4c(C(C)C)c(O)c(O)c(C=NCCCCCC(=O)OC)c4c3O)c(O)c12 | 46.9%
34 | O=S(=O)(NCCCNc1nccc(-c2c(-c3ccc(F)c(O)c3)nc3sccn23)n1)c1ccc(Cl)cc1 | 122%
35 | COc1ncc(-c2ccc3ncnc(Nc4cccc(Cl)c4)c3c2)cc1N(S(C)(=O)=O)S(C)(=O)=O | 41.1%
36 | CC(Br)C(O)c1cc2c(cc1Br)OCO2 (stereo not drawn) | 88%
37 | O=S(=O)(NCCCNc1cc(-c2cn(-c3ccccc3)nc2-c2cccc(O)c2)ccn1)c1ccc(Br)cc1 | 25.8%
38 | COc1ccc2c(c1)NC(=O)CN2c1nc(C)nc2ccccc12 | 41.8%
39 | NC(=O)c1c(NC(=O)c2ccc3c(c2)OCO3)sc2c1CCC(=O)C2 | -12.6% (active)

test system: SNB-19 CNS; assay: as above; conditions: 10 µM unless noted

Row | SMILES | growth
40 | C=C1C(=O)O[C@H]2[C@H]1CC/C(COC(=O)NCCc1cccc(OC)c1)=C\CC[C@@]1(C)O[C@@H]21 | 56.9%
41 | COc1ccccc1OCC(=O)Nc1sc2c(c1C(N)=O)CCC2 | 70.4%
42 | CCc1c(C(=O)Nc2ccc3ccccc3c2)[nH]c(C)c1C(C)=O | 110%
43 | CCC(=O)Oc1ccc2c(c1)CC[C@@H]1[C@@H]2CC[C@]2(C)C[C@H](OC(=O)CC)C[C@@H]12 | 77.7%
44 | COC(=O)CCCCN=Cc1c(O)c(O)c(C(C)C)c2cc(C)c(-c3c(C)cc4c(C(C)C)c(O)c(O)c(C=NCCCCC(=O)OC)c4c3O)c(O)c12 | 17.6%
45 | COc1ccc2c(c1)C(C)Cc1c(N(C)C)ncnc1N2C (stereo not drawn) | 40.5%
46 | Cc1ccc(S(=O)(=O)OCC(=O)Nc2ccc(C(=O)O)c(O)c2)cc1 | 108%
47 | O=C(O)c1ccc(-n2cc(CNc3ccc(C(F)(F)F)cc3)c(-c3ccccc3)n2)cc1 | 102%
48 | Cc1cc(C(=O)CSc2nc3ccccc3c(=O)[nH]2)c(C)n1C | 95.5%
49 | CC/C=C\C[C@H](O)C/C=C1/C(=O)C(Cl)=C[C@@H]1C/C=C\CCCC(=O)OC | -10.9% (active)
50 | CCSc1nnc(Nc2ccc(C(C)C)cc2)s1 | 98.4%
51 | Cc1ccc2nc(-c3c(N)n[nH]c3CCCO)[nH]c(=O)c2c1 | 106%
52 | COc1cc(C(=O)N2CCN(C(=O)c3ccco3)CC2)c(N)cc1OCc1ccccc1 | 103%
53 | O=C(Nc1cccc(Cl)c1)c1cc([N+](=O)[O-])ccc1O | 53.3%
54 | O=C(CNC(=O)c1cccc2ccccc12)Nc1ccccc1Oc1ccccc1 | 33.8%
55 | Nc1cccc2c1CN(C1CCC(=O)NC1=O)C2=O (stereo not drawn) | 88.9%
56 | Nc1ccc(S(=O)(=O)c2ccc(Cl)cc2)cc1 | 93.9%
57 | CNC(=O)c1cc(Oc2ccc3c(c2)sc2nc(-c4ccc(Cl)cc4)cn23)ccn1 | 54%
58 | Cc1cc(C)c2c(=O)[nH]c(SCC(=O)Nc3cccc(S(=O)(=O)N(C)C)c3)nc2n1 | 95.9%
59 | CSc1ccccc1C#C/C=C\C#Cc1ccccc1N1CCCC1=O | 88.5%

Row | SMILES | growth
60 | O=S(=O)(NCCCNc1cc(-c2cn(-c3ccccc3)nc2-c2cccc(O)c2)ccn1)c1ccc(Cl)cc1 | 43.8%
61 | CC(=O)Oc1cccc(OC(C)=O)c1OC(C)=O | 105%
62 | C=C1C(=O)O[C@H]2[C@H]1CC/C(COC(=O)NCCc1ccc(Br)cc1)=C\CC[C@@]1(C)O[C@@H]21 | 40.9%
63 | O=S=Nc1ccc([N+](=O)[O-])cc1 | 103%
64 | COc1ccc(N=C2NN=C(c3ccc(F)cc3)CS2)cc1OC | 94.3%
65 | NC(C(=O)O)C(O)c1ccc(OCc2ccccc2)c(OCc2ccccc2)c1 (stereo not drawn) | 97.1%
66 | CC/C=C\C[C@H]1C/C=C2/C(=O)C(Cl)=C[C@@H]2C/C=C\CCCC(=O)O1 | -40.2% (active)
67 | Cc1sc2nc(CSc3nnc(-c4ccco4)o3)[nH]c(=O)c2c1C | 106%
68 | O=S(=O)(NCCCNc1cc(-c2cn(-c3ccccc3)nc2-c2cccc(O)c2)ccn1)c1cccc2ccccc12 | 64.2%
69 | CN(C)c1nc(N)c(N=O)c(N)n1 | 112%
70 | O=C1NC(Cc2c[nH]c3ccccc23)C(=O)N1Cc1ccc(Cl)cc1 (stereo not drawn) | 103%
71 | COC(=O)c1ccc(C)cc1 | 115%
72 | COC(=O)CCCCCN=Cc1c(O)c(O)c(C(C)C)c2cc(C)c(-c3c(C)cc4c(C(C)C)c(O)c(O)c(C=NCCCCCC(=O)OC)c4c3O)c(O)c12 | 20.6%
73 | O=S(=O)(NCCCNc1nccc(-c2c(-c3ccc(F)c(O)c3)nc3sccn23)n1)c1ccc(Cl)cc1 | 115%
74 | COc1ncc(-c2ccc3ncnc(Nc4cccc(Cl)c4)c3c2)cc1N(S(C)(=O)=O)S(C)(=O)=O | 72.8%
75 | CC(Br)C(O)c1cc2c(cc1Br)OCO2 (stereo not drawn) | 112%
76 | O=S(=O)(NCCCNc1cc(-c2cn(-c3ccccc3)nc2-c2cccc(O)c2)ccn1)c1ccc(Br)cc1 | 27.3%
77 | COc1ccc2c(c1)NC(=O)CN2c1nc(C)nc2ccccc12 | 34.4%
78 | NC(=O)c1c(NC(=O)c2ccc3c(c2)OCO3)sc2c1CCC(=O)C2 | 14.3%
